Sampled rows, rich in hits. Any-hit rate of the full collection: about 2.4%.
D2 antagonist: antagonizes the human D2 dopamine receptor; inhibition, % at 10 µM; P14416; AID 485344; 340,000 tested, 2% active; HEK293 TREx D2 cells, calcium flux, dopamine EC80; in the data active = inhibition above about 30%; inactive = below that, where a call was filed; note: 0% is about no effect
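Cells plated overnight at 30 C with tetracycline; no-wash calcium dye, 30–90 min RT; 10 s baseline; compound pinned; 180 s read; EC80 dopamine added; another 180 s read.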
D2 PAM-1: D2 dopamine receptor (human) potentiation; 340,000 tested, 0.34% active; potentiation, % at 10 µM; HEK293 T-REx D2, calcium flux, EC20 dopamine potentiation; P14416;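 active = potentiation over 3 SD above the plate norm, cut at about 30% in these data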; note: 0% is about no effect
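Cells plated with tetracycline inducer and held overnight at 30 C; calcium dye loaded 30–90 min at room temperature; baseline taken, compound added and read 180 s; EC20 dopamine then added and read 180 s.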
D2 ag-1: activates the human D2 dopamine receptor | 340,000 tested, 0.53% active | AID 485358 | activation, % at 2 µM | P14416 | HEK293 T-REx D2 cells, calcium flux agonist mode;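 active = activation over 3 SD above normal in the single-dose calcium agonist read, cut at about 30% in these data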; note: 0% is about no effect
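Agonism is scored from calcium flux in a force-coupled, inducible HEK293 cell line expressing D2, read kinetically for 180 s after compound addition against dopamine controls.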
D2 ag-2: human D2 receptor agonism in beta-arrestin assay. activation, % (no concentration beside the values). DiscoveRx PathHunter D2 beta-arrestin, luminescence, 90 min; 100% = 57 uM dopamine signal. 360,000 tested, 0.084% active. P14416; in the data active = activation above about 40%
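Agonist mode: compounds alone added to overnight-plated D2 PathHunter cells for 90 min at 37 C, with 57 uM final dopamine (EC100) defining full response. Beta-arrestin recruitment detected by chemiluminescent reagent, read after 1 h at ambient temperature.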
D2 PAM-2: human D2 receptor positive allosteric modulation; DiscoveRx D2 beta-arrestin cells, luminescence, 90 min; 100% = 57 uM dopamine signal; potentiation, % (concentration not given with the values); P14416; 360,000 tested, 0.23% active; AID 624464; in the data active = potentiation above about 50%
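PathHunter beta-arrestin assay in DiscoveRx D2 cells. Compounds were added with an EC20 of dopamine (50 nM final) for 90 min at 37 deg C. Luminescence was read 1 h after detection reagent, with 57 uM dopamine as the EC100 control.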
D3 arrestin ag: D3 receptor agonism confirmed, beta-arrestin readout; shares compounds with D2 ag-1; DiscoveRx D3 beta-arrestin cells, luminescence, 90 min; Potency, µM (top dose mostly 76.9 µM), for the others: top-dose activation, actives largely listed as activators; 2,300 tested, 4% active;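 note: potency is the fitted concentration of half-maximal effect; 100% = dopamine control response; nearly all actives have a fitted effect of over 70% in size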
Target sequence (P35462 whole entry, looked up): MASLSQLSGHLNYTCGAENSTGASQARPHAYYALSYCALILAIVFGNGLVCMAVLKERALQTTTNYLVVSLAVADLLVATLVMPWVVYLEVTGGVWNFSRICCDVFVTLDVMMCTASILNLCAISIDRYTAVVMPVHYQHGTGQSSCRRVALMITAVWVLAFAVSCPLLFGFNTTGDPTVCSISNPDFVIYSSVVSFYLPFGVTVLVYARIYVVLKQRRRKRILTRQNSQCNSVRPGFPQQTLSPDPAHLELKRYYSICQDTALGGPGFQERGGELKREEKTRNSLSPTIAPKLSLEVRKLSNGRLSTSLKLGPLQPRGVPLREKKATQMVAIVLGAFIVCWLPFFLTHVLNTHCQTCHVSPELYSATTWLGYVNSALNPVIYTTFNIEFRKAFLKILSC
D2 ag-3: counter-screen for D3 agonists: human D2 dopamine receptor agonism | shares compounds with D2 ag-1 | DiscoveRx PathHunter D2 beta-arrestin, luminescence, 90 min; response scale: percent relative to full dopamine signal | AID 720507 | 2,300 tested, 5.9% active | Potency, µM (highest dose often 76.9 µM), inactives show at the highest dose activation, hits mostly activators; note: potency is the fitted concentration of half-maximal effect; % of control where 0% means no effect; nearly all actives have a fitted effect of over 70% in size
Active calls of the source: *. Unless noted, calls come from the whole dose curve; as a rule, active = well fitted activation curve with a large enough effect; inconclusive = small, poorly fitted or top-dose-only effect; inactive = flat fitted curve, though single readings scatter.

Screening CCOC(=O)C(NC(=O)c1ccccc1Cl)(Nc1ccc(C(F)(F)F)cc1)C(F)(F)F (configuration not stated) returned D2 antagonist -9, D2 PAM-1 3, D2 ag-1 29, D2 ag-2 -3, D2 PAM-2 -5, D3 arrestin ag -7% and D2 ag-3 -2%.
C[C@@H]1CCCCCCCCC(=O)OCCN1C(=O)OC(C)(C)C was read as D2 antagonist 13, D2 PAM-1 -4, D2 ag-1 1, D2 ag-2 -1, D2 PAM-2 0, D3 arrestin ag 2% and D2 ag-3 2%.
O=C(CCC(=O)c1ccccc1)NCCc1c[nH]c2ccccc12 was read as D2 antagonist 5, D2 PAM-1 -20, D2 ag-1 66*, D2 ag-2 4, D2 PAM-2 -13, D3 arrestin ag 14% and D2 ag-3 5%.
For Cc1ccccc1N1CCN(Cc2cc3c(cc2[N+](=O)[O-])OCO3)CC1 the results were D2 antagonist -20, D2 PAM-1 0, D2 ag-1 0, D2 ag-2 5 and D2 PAM-2 -41.
Screening CN(Cc1ccccc1)C(=O)c1ccc(NC(=O)Cc2cccc(NC(=O)C3CCN(C(=O)C4CCC4)CC3)c2)cc1 returned D2 antagonist -6, D2 PAM-1 9, D2 ag-1 1, D2 ag-2 2, D2 PAM-2 -7, D3 arrestin ag -1% and D2 ag-3 -2%.
For COc1ccc(S(=O)(=O)n2nc(C)c(S(=O)(=O)N3CCC(C)CC3)c2C)cc1OC the results were D2 PAM-1 9 and D2 ag-1 1.
Screening COc1ccccc1NS(=O)(=O)c1cc([N+](=O)[O-])ccc1N/N=C/c1c(C)[nH]c2ccccc12 returned D2 antagonist -26, D2 PAM-1 15, D2 ag-1 19, D2 ag-2 -16, D2 PAM-2 -17, D3 arrestin ag -43% and D2 ag-3 -14%.
`COc1ccc(-n2c(SCC(=O)N3CCOCC3)nc(O)cc2=O)cc1` gave D2 PAM-1 1, D2 ag-2 -1 and D2 PAM-2 10.
`Cc1cc(C)cc(NC(=O)CCC(=O)Nc2nnc(C(F)(F)F)s2)c1` gave D2 antagonist 14, D2 PAM-1 8, D2 ag-1 0, D2 ag-2 -3 and D2 PAM-2 -2.
Screening FC(F)(F)c1ccccc1NC(=S)N1CCN(c2ccccn2)CC1 returned D2 antagonist -8, D2 PAM-1 -5, D2 ag-1 41*, D2 ag-2 -2, D2 PAM-2 2, D3 arrestin ag 3% and D2 ag-3 1%.
Screening CC(=O)c1c(C)[nH]c(C(=O)OCC(=O)Nc2ccccc2Cl)c1C returned D2 antagonist 20, D2 PAM-1 5, D2 ag-1 1, D2 ag-2 5 and D2 PAM-2 -2.
COc1ccc(-n2c(=O)c3c4c(sc3n(Cc3ccccc3)c2=O)CCC4)c(OC)c1 was read as D2 PAM-1 22 and D2 ag-1 1.
`CN(CC(=O)N1CCN(Cc2ccccc2)CC1)C(=O)Cc1cccc2ccccc12` gave D2 antagonist -15, D2 PAM-1 0, D2 ag-1 37*, D2 ag-2 0, D2 PAM-2 -15, D3 arrestin ag 0% and D2 ag-3 7%.
Screening COc1ccc(NC(=O)c2ccc(-c3cccc(Cl)c3C)o2)cc1 returned D2 PAM-1 -8 and D2 ag-1 0.
Cc1ccc(-n2nnnc2CNC(=O)C(C)(C)C)cc1C was read as D2 PAM-1 5 and D2 ag-1 2.
For COc1ccc(NC(=O)c2ccc(-c3nc(CSc4ccc(C)cc4)c(C)o3)cc2)cc1Cl the results were D2 ag-1 1.

Screening results deposited in PubChem by National Center for Advancing Translational Sciences (NCATS).
